From the supplement of paper PMC8728848
The entries come from a sample that favours the strongest signals as a whole.

Tests used:
Assay in all cases: glycan array binding signal (z-score within array); higher = stronger binding
Details in all cases: glycan notation: IUPAC condensed, linker removed
Fuc(a1-2)Gal(b1-3)GlcNAc = biological target: Fuc(a1-2)Gal(b1-3)GlcNAc
In short: (§1)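 Glycan array binding is given as a within-array Z-score, which can be read as non-binding when negative. The arrays, 3228 of them, came from the Consortium for Functional Glycomics database and were retained only where the protein sequence was available. Z-scores were averaged across arrays of the same protein sequence at different concentrations or buffers and across linkers.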

[1] = biological target: Fuc(a1-2)[Gal(a1-4)]Gal(b1-4)GlcNAc
In short: as §1

[2] = biological target: Fuc(a1-2)[GalNAc(a1-3)]Gal(b1-4)Glc
In short: as §1

[3] = biological target: Fuc(a1-2)[GalNAc(a1-3)]Gal(b1-4)GlcNAc
In short: as §1

[4] = biological target: Fuc(a1-2)[GalNAc(b1-3)]Gal
In short: as §1

Gal(a1-2)Gal = biological target: Gal(a1-2)Gal
In short: as §1

Gal(a1-3)Gal(b1-4)Glc = biological target: Gal(a1-3)Gal(b1-4)Glc
In short: as §1

[5] = biological target: Gal(a1-3)Gal(b1-4)[Fuc(a1-3)]GlcNAc
In short: as §1

[6] = biological target: Gal(a1-3)[Gal(a1-4)]Gal(b1-4)GlcNAc
In short: as §1

Gal(a1-4)GlcNAc = biological target: Gal(a1-4)GlcNAc
In short: as §1

Gal(a1-6)Glc = biological target: Gal(a1-6)Glc
In short: as §1

Gal(b1-3)Gal = biological target: Gal(b1-3)Gal
In short: as §1

[7] = biological target: Gal(b1-4)GlcNAc(b1-6)Gal(b1-4)GlcNAc(b1-6)GalNAc
In short: as §1

Glc(a1-4)Glc = biological target: Glc(a1-4)Glc
In short: as §1

GlcA(b1-3)Gal = biological target: GlcA(b1-3)Gal
In short: as §1

[8] = biological target: GlcNAc(a1-3)Gal(b1-4)GlcNAc
In short: as §1

[9] = biological target: Man(a1-2)Man(a1-2)Man(a1-6)[Man(a1-3)]Man
In short: as §1

Man(a1-2)Man(a1-3)Man = biological target: Man(a1-2)Man(a1-3)Man
In short: as §1

[10] = biological target: Man(a1-2)Man(a1-3)[Man(a1-2)Man(a1-6)]Man(a1-6)[Man(a1-2)Man(a1-2)Man(a1-3)]Man(b1-4)GlcNAc(b1-4)GlcNAc
In short: as §1

[11] = biological target: Man(a1-2)Man(a1-6)[Man(a1-3)]Man(a1-6)[Man(a1-2)Man(a1-2)Man(a1-3)]Man(b1-4)GlcNAc(b1-4)GlcNAc
In short: as §1

[12] = biological target: Neu5Ac(a2-3)Gal(b1-3)[Neu5Ac(a2-6)]GalNAc
In short: as §1

Neu5Gc(a2-3)Gal(b1-4)Glc = biological target: Neu5Gc(a2-3)Gal(b1-4)Glc
In short: as §1

B1: PA-IL (Pseudomonas aeruginosa) (protein)
chain: AWKGEVLANNEAGQVTSIIYNPGDVITIVAAGWASYGPTQKWGPQGDREHPDQGLICHDAFCGALVMKIGNSGTIPVNTGLFRWVAPNNVQGAITLIYNDVPGTYGNNSGSFSVNIGKDQS
B1 was tested, and the “glycan array binding signal (z-score)” value (Fuc(a1-2)Gal(b1-3)GlcNAc) was -0.365, the “glycan array binding signal (z-score)” value [1] was 3.69 and the “glycan array binding signal (z-score)” value [2] was 0.183. For the same binder, the “glycan array binding signal (z-score)” value [3] was 0.174, the “glycan array binding signal (z-score)” value [4] was -0.363 and the “glycan array binding signal (z-score)” value (Gal(a1-2)Gal) was 4.77. For the same binder, the “glycan array binding signal (z-score)” value (Gal(a1-3)Gal(b1-4)Glc) was 3.73, the “glycan array binding signal (z-score)” value [5] was 4.11 and the “glycan array binding signal (z-score)” value [6] was 3.92. The “glycan array binding signal (z-score)” value (Gal(a1-4)GlcNAc) was 3.15, the “glycan array binding signal (z-score)” value (Gal(a1-6)Glc) was 1.53 and the “glycan array binding signal (z-score)” value (Gal(b1-3)Gal) was -0.271. For the same binder, the “glycan array binding signal (z-score)” value [7] was 0.234, the “glycan array binding signal (z-score)” value (Glc(a1-4)Glc) was -0.365 and the “glycan array binding signal (z-score)” value (GlcA(b1-3)Gal) was -0.365. The “glycan array binding signal (z-score)” value [8] was -0.365, the “glycan array binding signal (z-score)” value [9] was -0.365 and the “glycan array binding signal (z-score)” value (Man(a1-2)Man(a1-3)Man) was -0.365. The “glycan array binding signal (z-score)” value [10] was -0.357, the “glycan array binding signal (z-score)” value [11] was -0.364 and the “glycan array binding signal (z-score)” value [12] was -0.365. For the same binder, the “glycan array binding signal (z-score)” value (Neu5Gc(a2-3)Gal(b1-4)Glc) was -0.364.
